# Hits are enriched below; roughly 9.4% of the tested compounds scored in any of these assays.
# ALDH1A1 inh = inhibitors of human aldehyde dehydrogenase 1A1; P00352; Purified ALDH1A1, NADH fluorescence, propionaldehyde substrate; Potency, µM (series often up to 75.3 µM), for inactives: at the highest dose activity, negative = inhibition, actives largely listed as inhibitors; actives 7.3% (n = 220,000); AID 1030; active = well fitted inhibition curve with a large enough effect, not every such curve was filed as active; inconclusive = small, poorly fitted or top-dose-only effect, or another doubt; inactive = no such curve, though single readings can be large or run the other way;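 note: potency is the fitted concentration of half-maximal effect; plate controls were no enzyme wells and a reference inhibitor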
# Target sequence (P00352 whole entry, looked up): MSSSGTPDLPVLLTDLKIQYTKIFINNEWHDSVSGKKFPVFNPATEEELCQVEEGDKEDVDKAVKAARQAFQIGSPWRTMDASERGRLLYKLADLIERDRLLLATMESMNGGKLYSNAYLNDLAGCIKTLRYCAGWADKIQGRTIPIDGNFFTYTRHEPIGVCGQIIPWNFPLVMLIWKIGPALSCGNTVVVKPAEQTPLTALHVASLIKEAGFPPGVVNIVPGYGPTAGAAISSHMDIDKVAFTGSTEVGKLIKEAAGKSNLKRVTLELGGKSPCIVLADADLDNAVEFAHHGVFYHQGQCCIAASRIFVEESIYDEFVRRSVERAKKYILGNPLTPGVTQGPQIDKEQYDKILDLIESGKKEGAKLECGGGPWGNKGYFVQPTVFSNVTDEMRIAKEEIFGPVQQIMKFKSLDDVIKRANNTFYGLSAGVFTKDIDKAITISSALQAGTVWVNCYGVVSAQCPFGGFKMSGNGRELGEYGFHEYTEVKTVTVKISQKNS
# IMPase Li cell = cell-permeable IMPase inhibitors with lithium potentiation. Potency, µM (series often up to 59.4 µM), without a hit: top-dose activity, negative = IMPase inhibition, hits mostly inhibitors. AID 1457. CHO-M1 cells, IP1 TR-FRET (IP-One), carbachol + lithium. actives 0.35% (n = 210,000);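 note: IP1 builds up when IMPase is blocked and the TR-FRET signal falls; potency is the fitted concentration of half-maximal effect; plate controls were basal vehicle for no effect and high inhibitor control for full effect; nearly all actives have a fitted effect of over 50% in size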
#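 Lithium-sensitised IP1 accumulation assay; M1-expressing CHO cells treated 30 min at 37C with compound. Competitive antibody detection by time-resolved FRET followed a 10 min room-temperature lysis step.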
# HPGD inh = inhibitors of human 15-hydroxyprostaglandin dehydrogenase (HPGD). purified HPGD, NADH fluorescence kinetic, PGE2 substrate. Potency, µM, for inactives: at the top dose activity change, negative = inhibition, actives largely listed as inhibitors. actives 4.3% (n = 150,000); active = well fitted inhibition curve with a large enough effect, not every such curve was filed as active; inconclusive = small, poorly fitted or top-dose-only effect, or another doubt; inactive = no such curve, though single readings can be large or run the other way; note: potency is the fitted concentration of half-maximal effect; % is set by controls: 0 for no effect and ±100 for the full control effect
#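 20 nM HPGD preincubated 15 min at room temperature with compound in 50 mM Tris-HCl pH 8, 0.01% Tween 20. Started with 1 mM NAD+ and 30 uM prostaglandin E2; NADH fluorescence (360/450 nm) read 5 times over 30-s intervals, last minus first.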
# HTT cytoprotect = Huntington cell model cytoprotection by ATP luminescence; PC12 HTT-Q103 induced, cytoprotection, ATP luminescence, 40 h; Potency, µM (doses to about 56.4 µM), for inactives: cytoprotection (ATP increase), hits mostly activators; actives 0.14% (n = 230,000); note: potency is the fitted concentration of half-maximal effect; % of control where 0% means no effect; nearly all actives have a fitted effect of over 45% in size
#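 Quantitative HTS on tebufenozide-induced (100 nM) PC12 cells expressing HTTQ103 exon 1–GFP; compounds tested as a concentration series; survival measured via cellular ATP.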
# HttQ103 aggreg = inhibitors of mutant huntingtin aggregate formation in PC12 cells; PC12 HttQ103-GFP aggregates, Acumen cytometry, 40 h; Potency, µM (titrated, usually from 46.1 µM), without a hit: at the highest dose activity change, negative = inhibition, actives largely listed as inhibitors; actives 1.1% (n = 220,000); note: potency is the fitted concentration of half-maximal effect; % is set by controls: 0 for no effect and ±100 for the full control effect; nearly all actives have a fitted effect of over 60% in size
#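 Aggregates are detected as GFP objects 1–25 µm with signal 6 STDEV over background in lysates of induced PC12 cells. These carry Huntingtin exon 1 with 103 glutamines fused to GFP under an ecdysone promoter; compounds titrated.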
# IMPase inh = cell-permeable inhibitors of inositol monophosphatase (IMPase) | CHO-M1 cells, IP1 accumulation, HTRF TR-FRET ratio | inhibition (IP1 accumulation), % at 46.1 µM | AID 901 | 120,000 tested, under 10 active; active = well fitted curve in the direction sought with a large enough effect in the signal ratio, not every such curve was filed as active; inconclusive = small, poorly fitted or top-dose-only effect, or a change in a side signal; inactive = no such curve, though single readings can be large or run the other way; the % refers to the signal ratio;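 note: cells stimulated with carbachol in lithium chloride buffer; plate controls were DMSO basal wells for no effect and reference inhibitor wells for full effect; higher means more IMPase inhibition seen as more IP1 and lower FRET ratio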
# Target sequence (P97697 whole entry, looked up): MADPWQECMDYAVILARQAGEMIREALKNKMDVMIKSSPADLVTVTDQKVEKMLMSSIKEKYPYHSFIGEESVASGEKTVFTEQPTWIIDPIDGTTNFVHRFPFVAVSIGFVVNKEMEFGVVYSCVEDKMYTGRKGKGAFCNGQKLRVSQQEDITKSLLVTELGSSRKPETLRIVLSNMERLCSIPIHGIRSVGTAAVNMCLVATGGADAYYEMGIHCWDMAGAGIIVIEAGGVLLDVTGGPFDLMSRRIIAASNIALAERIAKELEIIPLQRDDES
#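 Elevated IP1 in lysates lowers TR-FRET signal (665/620 ratio and 620 channel reported). Cells were CHO-M1, given carbachol (50 uM as added) plus 50mM LiCl, pH 7.4, 30 min, 37C; compounds titrated up to 46 uM; AC50 by Hill equation.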
# Numbers without * were called inactive; ? = inconclusive; · = not tested or not shown; ! = not active in a repeat; [ ] = another dose, or the depositor's remark. Unless noted, calls come from the whole dose curve; as a rule, active = well fitted curve in the direction sought with a large enough effect; inconclusive = small, poorly fitted or top-dose-only effect, or another doubt; inactive = no such curve, though single readings can be large; an effect the other way counts as inactive or inconclusive.
SMILES,ALDH1A1 inh,IMPase Li cell,HPGD inh,HTT cytoprotect,HttQ103 aggreg,IMPase inh
O=[N+]([O-])c1ccccc1CCl,13µM*,-13%,2%,?,·,·
COc1cc2c(cc1OC)[C@@]13CCN4C=C5CCO[C@H]6CC(=O)N2[C@@H]1C6[C@H]5C[C@H]43 (stereo not given in full),11%[13.5 µM],-2%,-9%,·,·,·
C1=CC2C3C=CC(C3)C2C1 (stereo not given),22µM*,-4%,-10%,-11%,·,·
Cc1ccc(N2C(=O)NC(=O)/C(=C\c3ccc([N+](=O)[O-])o3)C2=O)cc1,?,5%,·,-7%,12%,·
COC(C(=O)C(O)C(C)O)C1Cc2cc3cc(OC4CC(OC5CC(O)C(OC)C(C)O5)C(OC(C)=O)C(C)O4)c(C)c(O)c3c(O)c2C(=O)C1OC1CC(OC2CC(OC3CC(C)(O)C(OC(C)=O)C(C)O3)C(O)C(C)O2)C(O)C(C)O1 (stereo not given),·,·,·,-159%,0.18µM*,·
C/C=C(/C)C(=O)O[C@H]1C(C)=C2C([C@@H]1OC(=O)CCCCCCC)[C@@](C)(OC(C)=O)C[C@@H](OC(=O)CCC)[C@@]1(O)[C@H]2OC(=O)[C@@]1(C)O (stereo not given in full),?,2%,?,·,·,·
O=[N+]([O-])c1ccc(O[C@@H]2O[C@H](CO)[C@@H](O)[C@H](O)[C@H]2F)c([N+](=O)[O-])c1,?,-3%,-11%,·,·,·
CCC(=O)c1cc(F)c(N2CCN(CC)CC2)cc1C,20µM*,2%[38.3 µM],-8%,5%,-1%[9.22 µM],13
C=CCN1C(=O)NC(=O)/C(=C\c2ccc(-c3ccccc3[N+](=O)[O-])o2)C1=O,22µM*,19%,·,-24%,14%[9.22 µM],·
C[C@@H]1O[C@H](O[C@@H]2C[C@@H](O)[C@]3(CO)[C@H]4[C@H](O)C[C@]5(C)[C@@H](C6=CC(=O)OC6)CC[C@@]5(O)[C@@H]4CC[C@]3(O)C2)[C@@H](O)[C@H](O)[C@H]1O,-6%,·,-3%,-11%,·,·
Cc1ccc(N2C(=O)/C(=C/c3ccc(CN(CCC#N)S(C)(=O)=O)o3)C(=O)NC2=S)cc1,22µM*,1%[38.3 µM],22µM*,8%,-7%,-1
CCn1c(O)c(C=NCc2cccs2)c(=O)n(CC)c1=S,?,20%[38.3 µM],-24%,-35%,-9%[9.22 µM],-5
COc1ccc(CN2CCN(C(=O)Cc3ccccc3)CC2)c(OC)c1,18µM*,1%,-2%,7%[10 µM],-1%,·
COCCCOc1ccnc(CS(=O)c2nc3ccccc3[nH]2)c1C (stereo not given),6µM*,4%,?,-173%,8%,·
C=CCN1CC[C@@]23CCCC[C@@H]2[C@@H]1Cc1ccc(O)cc13,·,·,·,11%[1.9 µM],·,0
C=CCOC(C)=O,-1%,26%,-8%,-13%,·,·
Cc1ccc(-n2c(-c3nn(C)c(C)c3Cl)n[nH]c2=S)cc1,32µM*,?,28µM*,-18%,27%,?
CNCCc1cnc[nH]1,-6%,-3%,-5%,?,·,-4
O=C1NC(=O)N(Cc2ccco2)C(=O)/C1=C\c1cccn1CCOc1ccc(Cl)cc1,-3%,20%,-22%,-6%[10 µM],22%,9
CCC(Cl)[N+](=O)[O-] (stereo not given),?,11%,1%,-1%,·,·
C/C(=N\NC(=S)Nc1ccccc1)c1c(O)n(C)c(=O)n(C)c1=O,0.79µM*,4%,?,8%[10 µM],-8%,·
COc1ccc(CN2CCN(Cc3ccccc3)CC2)c(OC)c1,2%,-3%[38.3 µM],-12%,-8%,-4%,6
Cc1ccc(OP(=O)(Oc2ccc(C)cc2)N2C=Cc3ccccc3[C@H]2C#N)cc1,-11%[13.5 µM],-2%,-6%,-11%[10 µM],·,·
CC(C)n1c(=O)c(C=Nc2ccc(F)cc2)c(O)n(Cc2ccco2)c1=O,11µM*,6%,-30%,25%[10 µM],19%,·
S=c1[nH]nc(-c2ccco2)n1/N=C/c1cccs1,25µM*,-3%,28µM*,-14%[10 µM],-20%,3
SMILES,ALDH1A1 inh,IMPase Li cell,HPGD inh,HTT cytoprotect,HttQ103 aggreg,IMPase inh
CCCCCCCCCCCCCCCC[n+]1ccccc1,-4%,30%,-5%,-65%,16µM*,·
COc1cccc(CCNCc2c(F)cccc2F)c1,10µM*,19%,·,11%[10 µM],13%,·
COc1cc(/C=C/[N+](=O)[O-])ccc1O,?,46%,-24%,·,25µM*,·
CO[C@@H](COC(N)=O)C1=C(N2CC2)C(=O)C(C)=C(N2CC2)C1=O,·,·,·,-98%,5µM*,·
Oc1ccc([C@H](O)C2CCCCN2)cc1O (stereo not given in full),5%[13.5 µM],6%,1%,·,·,·
C=CCCC#N,3.2µM*,7%,-10%,-22%,·,·
COc1ccc(CC2C(=O)N(C)C(=O)N(C)C2=O)c(OC)c1,-16%,0%,-4%,1%[0.074 µM],3%,14
O=C(OCC(=O)c1ccc([N+](=O)[O-])cc1)/C(=C\c1ccc(Cl)cc1)NC(=O)c1ccccc1,13µM*,-4%[38.3 µM],-5%,-9%,-1%,9
N[C@H](Cc1c[nH]c2ccccc12)P(=O)(O)O,12%[13.5 µM],-6%,-6%,-8%[10 µM],·,·
Oc1c(Cl)c(Cl)c(Cl)c(Cl)c1Cl,18µM*!,5%,·,?,·,·
C[CH2][Hg][S]c1ccccc1C(=O)O,0.18µM*,14%,0.28µM*,-323%,2.5µM*,·
COC1=CC2C3Cc4ccc(OC)c(O)c4[C@]2(CCN3C)CC1=O (stereo not given in full),4%,0%,-5%,0%,·,·
CC(=O)Nc1ccc([As](=O)(O)c2ccc([N+](=O)[O-])cc2)cc1,·,·,·,-3%[10 µM],-7%[9.22 µM],·
CC(/C=C(\C)Nc1ccccc1)=Nc1ccccc1,25µM*,-2%,·,-9%,0%,·
COc1ccc(-n2c(-c3ccc(C)cc3)nc3ccccc3c2=O)cc1,7.9µM*,·,·,-7%[10 µM],-1%[9.22 µM],·
O=C(Nc1ccc([As](=O)(O)O)cc1)Nc1cccc(Cl)c1Cl,3%[13.5 µM],-14%,-8%,0%[10 µM],·,·
CCN1C(=O)NC(=O)/C(=C/c2cc(C)n(-c3sc(C)c(C)c3C#N)c2C)C1=O,0.2µM*,6%,8.9µM*,-16%[10 µM],4%,·
NC(=O)c1cc([N+](=O)[O-])cc([N+](=O)[O-])c1,-5%,6%,1%,0%,2%,·
CCC[CH2][Sn]([Cl])([Cl])[Cl],?,6%,-3%,-3%,·,·
CCCc1[nH][nH]c(=O)c1C(c1ccc(Cl)cc1)C(C#N)C#N (stereo not given),?,13%,16µM*,9%[1.9 µM],-7%,1
CC[C@@H]1/C=C/C=C/C[C@H](C)[C@@H](O)[C@](C)(O)C(=O)[C@H](C)[C@@H](O)[C@H](C)C(=O)[C@H](C)[C@@H](O)[C@H](C)/C=C/C(=O)O[C@H]2[C@@H](C)[C@@H](CC1)O[C@@]1(CC[C@@H](C)[C@@H](C[C@H](C)O)O1)[C@@H]2C,?,7%,·,-7%,·,·
COC(=O)[C@]1(C)CC[C@@]2(C)CC[C@@]3(C)C4=CCc5c(cc(O)c(O)c5C)[C@]4(C)CC[C@@]3(C)C2C1 (stereo not given in full),5%,1%,28µM*,·,·,·

# Screening data deposited in PubChem by National Center for Advancing Translational Sciences (NCATS).
